Measurements as given in PubChem BioAssay (NCATS).
Inconclusive results are not listed. Entries that show only a call come without a potency. Active and inactive are the calls of the source. Calls come from the whole dose curve; as a rule, active = well fitted inhibition curve with a large enough effect; inconclusive = small, poorly fitted or top-dose-only effect; inactive = flat fitted curve, though single readings scatter.

tested on: Zika virus NS2B-NS3 protease; experiment: Primary screen GU AMC qHTS for Zika virus inhibitors (AID 1347154); conditions: Zika NS2B-NS3 unlinked protease, AMC fluorogenic substrate; series mostly up to 54.1 µM; note: nearly all actives have a fitted effect of over 70% in size
Outline: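 Fluorogenic AMC-substrate cleavage by noncovalent NS2B-NS3 protease complex (25 nM, pH 8.0 Tris buffer with Tween 20) followed for 15 minutes at room temperature (~20% conversion). Percent inhibition from ex340/em450 signal change, fitted by 4-parameter Hill equation.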
Potency is the fitted concentration of half-maximal effect.

Structure (SMILES)	Potency
O=C(c1ccc(C=Cc2n[nH]c3ccccc23)cc1)N1CCNCC1	7.64 µM (active)
CCC(=O)OCC(=O)[C@@]1(OC(=O)CC)[C@@H](C)C[C@@H]2[C@H]3CCC4=CC(=O)C=C[C@]4(C)[C@@]3(F)[C@@H](O)C[C@@]21C	inactive
CN1N=C(N)c2cn([C@@H]3O[C@H](COP(=O)(O)O)[C@@H](O)[C@@H]3O)c3ncnc1c23	inactive
O=C1C(CCC(O)c2ccc(F)cc2)C(c2ccc(O)cc2)N1c1ccc(F)cc1 (stereo not given)	inactive
NC(N)=Nc1nc(CSCCC(N)=NS(N)(=O)=O)cs1	inactive
CC[C@H](NC(=O)[C@H](C)NC)C(=O)N1C[C@@H](O)C[C@H]1Cc1c(-c2[nH]c3cc(F)ccc3c2C[C@H]2C[C@H](O)CN2C(=O)[C@H](CC)NC(=O)[C@H](C)NC)[nH]c2cc(F)ccc12	17.1 µM (active)
NC(=O)c1ncn([C@@H]2O[C@H](CO)[C@@H](O)[C@@H]2O)n1	inactive
COc1c(C)cnc(Cn2cnc3c(Cl)nc(N)nc32)c1C	inactive
COC(=O)Nc1ccc(-c2nc(N3CCOCC3)c3cnn(C4CCN(C(=O)OC)CC4)c3n2)cc1	inactive
COC1CCC(C(=O)c2ccc3nc4c(cc3c2)CCCO4)CC1 (stereo not given)	inactive
CCNC(=O)Nc1ccc(Oc2ncnc(N)c2C=NOC)cc1Cl	inactive
COc1cc2nc(-c3cc(F)ccc3O)nc(N[C@@H]3CNC[C@@H]3C(C)(C)O)c2cc1OC	inactive
CC(O)=C(C#N)C(=O)Nc1ccc(C(F)(F)F)cc1	inactive
CN(C)c1ccccc1CN1CCCN(Cc2ccccc2N(C)C)C1c1ccncc1	inactive
COc1cc(CNC(=O)CCCCC=CC(C)C)ccc1O	inactive
C[C@@H](O)[C@H]1C(=O)N2C(C(=O)OCOC(=O)C(C)(C)C)=C(SC3CN(C4=NCCS4)C3)[C@H](C)[C@H]12	inactive
CCC(=C(c1ccc(O)cc1)c1ccc(OCCNC)cc1)c1ccccc1	inactive
CC1=C[C@@H]2[C@@H]([C@@H](O)C[C@@]3(C)[C@H]2C[C@@H](C)[C@]3(O)C(=O)CO)[C@@]2(C)Cc3cnn(-c4ccccc4)c3C=C12	inactive
FC(F)(F)c1ccc(C=Cc2nc(COc3ccc(CCCCn4ccnn4)cc3)co2)cc1	inactive
Cc1ccc(NC(=O)c2cccc(N(C)C)c2)cc1NC(=O)c1ccc(O)cc1	inactive

Structure (SMILES)	Potency
CNC1[C@H](O)C(O[C@@H]2C(O)C(O[C@H]3O[C@H]([C@@H](C)NC)CC[C@H]3N)[C@@H](N)C[C@H]2N)OC[C@]1(C)O (stereo not given in full)	inactive
C[C@]12CCC3=C4CCC(=O)C=C4CC[C@@H]3[C@H]1CC[C@@]2(O)CC#N	inactive
CC(C)C[C@H](NC(=O)c1cc2ccccc2s1)C(=O)N1CCN(C(=O)[C@H](CO)NS(=O)(=O)c2ccc(Cl)cc2Cl)CC1	inactive
CC(C)(CO)[C@@H](O)C(=O)NCCC(=O)O	inactive
OC[C@H]1O[C@@H](O[C@H]2[C@@H](O)[C@@](O)(CO)O[C@@H]2CO)[C@H](O)[C@@H](O)[C@@H]1O	inactive
CN1CCN(c2ncc(-c3cc(Cl)cc(Cl)c3Cl)c(N)n2)CC1	inactive
CNC(=O)c1cc(COc2nnc(Nc3ccc(Cl)cc3)c3ccoc23)ccn1	inactive
O=C(O)c1ccc(O)c2ncc(N3CCOCC3)cc12	inactive
O=C(c1ccc(F)c(F)c1Nc1ccc(I)cc1F)N1CC(O)([C@H]2CCCCN2)C1	inactive
COc1cc(N2CCN(C)CC2)ccc1Nc1nc(N)c(C(=O)c2c(Cl)cccc2Cl)s1	inactive
C=C[C@@H]1CN2CCC1C[C@@H]2C(O)c1ccnc2ccc(OC)cc12 (stereo not given in full)	inactive
CN1[C@H]2CC[C@H]1CC(OC(=O)c1c[nH]c3ccccc13)C2 (stereo not given in full)	inactive
O=C(Nc1cccc(C(F)(F)F)c1)Nc1cc(S(=O)(=O)NC2CC2)ccc1-c1ccsc1	inactive
CCC[C@H](Nc1nc(-c2ccc(NC(=O)NCC)c(OC)c2)ncc1C)c1cccnc1	inactive
CC=C1C2C=C(C)CC1(N)c1ccc(=O)[nH]c1C2 (stereo not given)	inactive
CC(C)C[C@@H](C(=O)N[C@H](C(=O)OC1CCCC1)c1ccccc1)[C@H](O)C(=O)NO	inactive
O=C(Nc1cccc(Cl)c1)Nc1ncc(CCNc2ncnc3ccsc23)s1	inactive
O=c1[nH]c(=O)n([C@H]2C[C@@H](O)[C@@H](CO)O2)cc1C(F)(F)F	inactive
CC(C)CN(C[C@H](O)[C@H](Cc1ccccc1)NC(=O)O[C@H]1CCOC1)S(=O)(=O)c1ccc(N)cc1	inactive
CCC=CC[C@H]1C(=O)CC[C@@H]1CC(=O)OC	inactive
